We go through 20 molecules from PMC9911399, “Two distinct binding modes provide the RNA-binding protein RbFox with extraordinary sequence specificity”.

The labels stand for the following.
T1: RBFOX1 RRM (Homo sapiens, UniProt Q9NWB1 109-208)
T1 sequence: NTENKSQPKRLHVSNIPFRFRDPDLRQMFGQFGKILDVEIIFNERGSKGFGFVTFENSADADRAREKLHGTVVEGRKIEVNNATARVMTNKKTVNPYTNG

B1: AUUGUUU (DNA:RNA)
RNA: GGGAGACCGGAAUUCAGAUUGUCCAUUGUUUUUAAAUCCCGUCGUAGCCACCA
DNA 1: CAATCTGAATTCCGGTCTCCC
DNA 2: TGGTGGCTACGACGGGATT
B2: GUUCAGC (DNA:RNA)
RNA: B1 RNA with A25G, G28C, U29A, U30G, U31C
DNA 1: CAATCTGAATTCCGGTCTCCC
DNA 2: TGGTGGCTACGACGGGATT
B3: AAUAUGG (DNA:RNA)
RNA: B1 RNA with U26A, G28A, U30G, U31G
DNA 1: CAATCTGAATTCCGGTCTCCC
DNA 2: TGGTGGCTACGACGGGATT
B4: CGCGAUU (DNA:RNA)
RNA: B1 RNA with A25C, U26G, U27C, U29A
DNA 1: CAATCTGAATTCCGGTCTCCC
DNA 2: TGGTGGCTACGACGGGATT
B5: UAUGUGA (DNA:RNA)
RNA: B1 RNA with A25U, U26A, U30G, U31A
DNA 1: CAATCTGAATTCCGGTCTCCC
DNA 2: TGGTGGCTACGACGGGATT
B6: GUAUUGA (DNA:RNA)
RNA: B1 RNA with A25G, U27A, G28U, U30G, U31A
DNA 1: CAATCTGAATTCCGGTCTCCC
DNA 2: TGGTGGCTACGACGGGATT
B7: ACGGAUU (DNA:RNA)
RNA: B1 RNA with U26C, U27G, U29A
DNA 1: CAATCTGAATTCCGGTCTCCC
DNA 2: TGGTGGCTACGACGGGATT
B8: GUUAAAU (DNA:RNA)
RNA: B1 RNA with A25G, G28A, U29A, U30A
DNA 1: CAATCTGAATTCCGGTCTCCC
DNA 2: TGGTGGCTACGACGGGATT
B9: GGGGCGU (DNA:RNA)
RNA: B1 RNA with A25G, U26G, U27G, U29C, U30G
DNA 1: CAATCTGAATTCCGGTCTCCC
DNA 2: TGGTGGCTACGACGGGATT
B10: CGGGCGU (DNA:RNA)
RNA: B1 RNA with A25C, U26G, U27G, U29C, U30G
DNA 1: CAATCTGAATTCCGGTCTCCC
DNA 2: TGGTGGCTACGACGGGATT
B11: GGGCGUU (DNA:RNA)
RNA: B1 RNA with A25G, U26G, U27G, G28C, U29G
DNA 1: CAATCTGAATTCCGGTCTCCC
DNA 2: TGGTGGCTACGACGGGATT
B12: GGAUUUU (DNA:RNA)
RNA: B1 RNA with A25G, U26G, U27A, G28U
DNA 1: CAATCTGAATTCCGGTCTCCC
DNA 2: TGGTGGCTACGACGGGATT
B13: GGGAAAU (DNA:RNA)
RNA: B1 RNA with A25G, U26G, U27G, G28A, U29A, U30A
DNA 1: CAATCTGAATTCCGGTCTCCC
DNA 2: TGGTGGCTACGACGGGATT
B14: GGGAUUU (DNA:RNA)
RNA: B1 RNA with A25G, U26G, U27G, G28A
DNA 1: CAATCTGAATTCCGGTCTCCC
DNA 2: TGGTGGCTACGACGGGATT
B15: GGGGAAU (DNA:RNA)
RNA: B1 RNA with A25G, U26G, U27G, U29A, U30A
DNA 1: CAATCTGAATTCCGGTCTCCC
DNA 2: TGGTGGCTACGACGGGATT
B16: CGGGAUU (DNA:RNA)
RNA: B1 RNA with A25C, U26G, U27G, U29A
DNA 1: CAATCTGAATTCCGGTCTCCC
DNA 2: TGGTGGCTACGACGGGATT
B17: UCCGGCA (DNA:RNA)
RNA: B1 RNA with A25U, U26C, U27C, U29G, U30C, U31A
DNA 1: CAATCTGAATTCCGGTCTCCC
DNA 2: TGGTGGCTACGACGGGATT
B18: ACUUCCC (DNA:RNA)
RNA: B1 RNA with U26C, G28U, U29C, U30C, U31C
DNA 1: CAATCTGAATTCCGGTCTCCC
DNA 2: TGGTGGCTACGACGGGATT
B19: ACGCCGU (DNA:RNA)
RNA: B1 RNA with U26C, U27G, G28C, U29C, U30G
DNA 1: CAATCTGAATTCCGGTCTCCC
DNA 2: TGGTGGCTACGACGGGATT
B20: UGCCAAA (DNA:RNA)
RNA: GGGAGACCGGAAUUCAGAUUGUCCUGCCAAAUUAAAUCCCGUCGUAGCCACCA
DNA 1: CAATCTGAATTCCGGTCTCCC
DNA 2: TGGTGGCTACGACGGGATT

Numbering of substitutions follows the chain as printed; changes in the protein carry UniProt numbers. Whole data set: some 16,000 sequences, median “ka relative to ugcaugu” near 0.0091, cut for the highest 2% near 0.032. The sample as a whole holds a higher share of the highest values than the screen did.

This assay deals with T1, RBFOX1 RRM. Briefly: EMSA; HiTS-Eq, 1 nM pool, 10 min; buffer printed only for the single-RNA assays: 10 mM Tris pH 7.5, 150 mM NaCl, 3.4 mM EDTA, 0.001% NP-40, 30 C. The following applies: tags: His6 N-terminal (pET28a); label: 5' 32P. In short, it runs like this:
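A pool of RNA with 7 randomized nucleotides, 5′-radiolabelled and with DNA-annealed flanks, was equilibrated at 1 nM for 10 min in 50 µL with purified RbFox RRM, wild type or mutant, across increasing protein concentrations. Free RNA was separated by 8% native PAGE, excised, reverse-transcribed, barcoded by PCR and sequenced. Relative association constants were obtained from read-count changes of each RNA species versus the control reaction and normalised to the cognate motif.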
For orientation: In EMSA bound probe runs differently from free probe, usually more slowly.
With B1, the binding signal is 0.0146 KA relative to UGCAUGU.
Consider B2, for which the binding signal was 0.0147 KA relative to UGCAUGU.
The same measure for B3: 0.00711 KA relative to UGCAUGU; for B4: 0.0158 KA relative to UGCAUGU; for B5: 0.0133 KA relative to UGCAUGU.
Regarding B6, the binding signal is 0.0118 KA relative to UGCAUGU.
The same measure for B7: 0.00809 KA relative to UGCAUGU; for B8: 0.00766 KA relative to UGCAUGU.
The same measure for B9: 0.0374 KA relative to UGCAUGU; for B10: 0.029 KA relative to UGCAUGU; for B11: 0.0253 KA relative to UGCAUGU.
To B12 belongs 0.0184 KA relative to UGCAUGU; to B13, 0.0288 KA relative to UGCAUGU; to B14, 0.0372 KA relative to UGCAUGU.
With B15, the binding signal is 0.0354 KA relative to UGCAUGU.
The same measure for B16: 0.03 KA relative to UGCAUGU.
To B17 belongs 0.0141 KA relative to UGCAUGU.
The same measure for B18: 0.00296 KA relative to UGCAUGU.
Consider B19, for which the binding signal was 0.00555 KA relative to UGCAUGU.
The same measure for B20: 0.0103 KA relative to UGCAUGU.
